Assay outcomes (PubChem BioAssay)
aDG glyco act = alpha-DG glycosylation activation; Pro5-aDG cells, alpha-DG glycosylation AlphaScreen (IIH6); 0% Pro5, 100% B10-LARGE cell signal; activation, % at 10 µM; AID 624168; 360,000 tested, 0.22% active;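 active = activation of at least 8% versus controls, or a plate z-score of at least 8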;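 also: Pro5 are CHO cells carrying HIG-tagged alpha-DG that lacks glycosylation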
NadD block = NadD (S. aureus) enzyme inhibition. purified NadD enzyme, colorimetric absorbance read-out. inhibition, % at 20 µM. 360,000 tested, 0.78% active; in the data active = inhibition above about 26%
TAG inh = inhibitors of triacylglycerol accumulation; H9c2 cells, Nile Red lipid (TAG) fluorescence; cells loaded with 200 µM oleic acid; inhibition, % at 12.5 µM; 230,000 tested, 0.66% active; AID 651582;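 active = pattern-corrected inhibition of lipid staining of at least 50% with the nuclear-stain viability signal not falling by more than 50%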;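 also: 0% = DMSO wells and 100% = triacsin C control wells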
MPTP inh = blocks calcium-induced mitochondrial swelling | isolated mouse mitochondria, Ca2+ swelling absorbance, 30 min | inhibition, % at 10 µM | 360,000 tested, 1.4% active;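 active = inhibition of 50% or more, scaled per plate between neutral and stimulator controls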;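 also: 0% = DMSO wells given calcium and 100% = 1 mM EGTA wells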
NadD conf = NadD (S. aureus) inhibition, single concentration confirmation; shares compounds with NadD block; purified S. aureus NadD, colorimetric enzyme assay; inhibition, % at 20 µM; 2,000 tested, 13% active; in the data active = inhibition mostly above about 42%, no sharp cut-off; inactive = mostly below about 42%
Active calls of the source: *; / = not tested or not shown. Only some compounds are listed: those with a hit (about 2.7% of all), similar ones and a draw of the others.

SMILES	aDG glyco act	NadD block	TAG inh	MPTP inh	NadD conf
COC(=O)C1=C(C)N=C2SC(C)C(=O)N2C1/C=C/c1ccccc1OC (configuration not stated)	0	29*	27	-3	44
Cc1cc(O)c(/C=N/OCc2ccc(Cl)cc2Cl)c(=O)o1	0	-4	13	0	/
COC(=O)c1sccc1NC(=O)CC1C(=O)NCCN1C(=O)c1ccc(C)c(C)c1 (configuration not stated)	0	-4	6	3	/
Cc1cccc(C(=O)Nc2sc(C)c(-c3ccccc3)c2C#N)c1	0	-5	6	1	/
Cc1ccc(Cc2c(-c3ccco3)nc3ccc(Br)cn23)cc1	0	30*	/	-3	18
Cc1c(NC(=O)/C(C#N)=C/c2ccc(-c3ccc(Cl)c(Cl)c3)o2)c(=O)n(-c2ccccc2)n1C	1	33*	/	3	8
Cn1c(SCC(=O)N2c3ccccc3CCc3ccccc32)nnc1-c1cc2ccccc2cc1O	0	56*	19	2	52*
O=C(Nc1nncs1)C12CC3CC(CC(Cl)(C3)C1)C2	0	-8	/	8	/
Cc1ccc(/C=c2\sc3nc(-c4ccccc4Br)nn3c2=O)o1	0	26*	-3	-1	10
COc1ccc2c(C)nc(Nc3nc(-c4ccccc4)cc(=O)[nH]3)nc2c1	0	3	107	2	/
Cc1ccc([N+](=O)[O-])cc1-c1ccc(/C=C(\C#N)c2[nH]nc(N)c2C#N)o1	0	28*	8	6	5
COc1ccc(C2=NN(c3nc(-c4ccccc4)c(CC(=O)O)s3)C(c3ccco3)C2)cc1 (configuration not stated)	0	61*	/	3	72*
C=CCn1c(=NC(=O)c2ccc(S(=O)(=O)N3CCc4ccccc4C3)cc2)sc2cc(S(N)(=O)=O)ccc21	0	32*	/	-4	-4
Nc1nc2ccc([N+](=O)[O-])cc2[nH]1	0	0	/	-1	/
Cc1cccc(C(=O)OCC(=O)Nc2c(C)n(C)n(-c3ccccc3)c2=O)c1O	0	7	-6	-1	/
COc1ccc(-c2cc(C(F)(F)F)c3c(n2)sc2c(O)cc(=O)[nH]c23)c(OC)c1	0	30*	-2	6	45
CC1(C(=O)NS(=O)(=O)c2cccc(F)c2)CCN1C(=O)Cc1cccs1 (configuration not stated)	0	3	3	2	/
O=C1CCCc2c1oc1c2CCCC1	0	-3	-15	0	/
O=c1ccncn1C1OC(CO)C(O)C1O (configuration not stated)	0	2	-17	0	/
Cc1ccc2oc(-c3cccc(NC(=S)NC(=O)/C=C/c4ccco4)c3)nc2c1	0	32*	-11	2	-8
CN(C(=O)c1ccccc1F)C(c1ccccc1)c1ccccc1	0	-9	/	-1	/
COc1ccc(CSc2nnc(-c3ccncc3)n2C)cc1F	0	-4	/	-1	/
C=CCc1c(C)[nH]c(=S)c(C#N)c1C	0	34*	12	1	24
Cn1c2ccccc2c(=O)c2ccc(C#Cc3ccc(N)cc3)cc21	1	51*	3	-1	44
CCCCCc1ccnc(CC(=O)c2ccc(OC)cc2)c1	0	1	-25	0	/
SMILES	aDG glyco act	NadD block	TAG inh	MPTP inh	NadD conf
O=C(Cc1ccc(Cl)c(Cl)c1)NNC(=S)NCC1CCCO1 (configuration not stated)	0	-2	1	0	/
Cc1ccc(Cn2c(CCNc3nc(-c4ccc(Cl)c([N+](=O)[O-])c4)cs3)nc3cc(Cl)c(Cl)cc32)cc1	0	48*	-6	2	2
COc1ccc(-c2cc(C#N)nc(N3CCN(C)CC3)n2)cc1	1	-21	/	0	/
COc1cccc(Nc2nc(-c3sc(NC(=O)c4ccco4)nc3C)cs2)c1	0	30*	27	3	42*
Cc1sc2ncnc(N3CCOCC3)c2c1C	0	4	/	-1	/
CC/C(C)=N/Nc1nc(-c2cc3cccc(OC)c3oc2=O)cs1	0	51*	19	3	30
CCOC(=O)c1cc2c(=O)n3ccccc3nc2n(Cc2ccco2)c1=NC(=O)c1cccc(OC)c1	1	45*	3	0	8
COc1ccc(C2=CC(=O)C[C@H](c3ccc(OC)cc3)C2)cc1	0	-5	/	-1	/
CN1CCN(C(=O)c2ccc3c(=O)n(Cc4ccco4)c(=S)[nH]c3c2)CC1	0	-3	-19	0	/
COc1ccc(N2CCN(C(=O)C(Cc3ccccc3)n3cccc3)CC2)cc1 (configuration not stated)	0	0	-1	0	/
CC1CCc2c(sc3nc(CN4CCOCC4)nc(N4CCc5ccccc5C4)c23)C1 (configuration not stated)	0	37*	/	17	18
COc1ccc2oc(C(=O)Nc3nc(-c4ccccn4)cs3)c(C)c2c1	1	34*	17	-2	2
N/C(=N\c1nc(CSc2ccc(Cl)cc2)cc(=O)[nH]1)Nc1cccc2ccccc12	0	27*	/	3	1
Cc1ccc(-c2cc(C(=O)Nc3ccc(S(=O)(=O)Nc4nccs4)cc3)c3ccccc3n2)c(C)c1	0	63*	/	2	53*
CS(=O)(=O)Nc1ccccc1C(=O)NCCSc1ccc(Cl)cc1	0	-7	/	2	/
Cc1ccc(NC(=O)CN(C)C(=O)c2cc(-c3ccco3)nc3ccccc23)cc1	0	34*	-3	0	31
O=C(Nc1ccc(N2CCCC2)cc1)C(c1ccccc1)c1ccccc1	0	37*	0	1	-7
COc1ccc(N(CC(=O)N/N=C/c2ccc(-c3ccc([N+](=O)[O-])cc3)o2)S(=O)(=O)c2ccc(C)cc2)cc1	1	42*	/	5	5
CCOc1ccc(C(=O)Nc2cc(-c3nc4ccccc4[nH]3)ccc2Cl)cc1[N+](=O)[O-]	0	34*	/	12	13
